For test [1], the target named is T1, Serine/threonine-protein kinase 17A (Homo sapiens) (UniProt Q9UEE5).
T1 sequence (whole entry): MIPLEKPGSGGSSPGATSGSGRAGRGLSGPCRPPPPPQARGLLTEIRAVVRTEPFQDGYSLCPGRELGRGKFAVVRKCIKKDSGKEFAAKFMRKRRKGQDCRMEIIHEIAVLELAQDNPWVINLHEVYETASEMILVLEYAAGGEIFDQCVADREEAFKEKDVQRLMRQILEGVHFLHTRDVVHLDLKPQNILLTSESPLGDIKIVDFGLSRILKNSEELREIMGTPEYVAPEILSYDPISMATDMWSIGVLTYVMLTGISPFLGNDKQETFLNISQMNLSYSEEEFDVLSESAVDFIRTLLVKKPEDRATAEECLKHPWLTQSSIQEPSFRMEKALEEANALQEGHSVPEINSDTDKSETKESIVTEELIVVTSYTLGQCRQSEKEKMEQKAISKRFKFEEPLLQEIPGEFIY
The note with it: at 10 µM.

Test [2] deals with T2, Dual specificity tyrosine-phosphorylation-regulated kinase 2 (Homo sapiens) (UniProt Q92630).
T2 sequence (whole entry): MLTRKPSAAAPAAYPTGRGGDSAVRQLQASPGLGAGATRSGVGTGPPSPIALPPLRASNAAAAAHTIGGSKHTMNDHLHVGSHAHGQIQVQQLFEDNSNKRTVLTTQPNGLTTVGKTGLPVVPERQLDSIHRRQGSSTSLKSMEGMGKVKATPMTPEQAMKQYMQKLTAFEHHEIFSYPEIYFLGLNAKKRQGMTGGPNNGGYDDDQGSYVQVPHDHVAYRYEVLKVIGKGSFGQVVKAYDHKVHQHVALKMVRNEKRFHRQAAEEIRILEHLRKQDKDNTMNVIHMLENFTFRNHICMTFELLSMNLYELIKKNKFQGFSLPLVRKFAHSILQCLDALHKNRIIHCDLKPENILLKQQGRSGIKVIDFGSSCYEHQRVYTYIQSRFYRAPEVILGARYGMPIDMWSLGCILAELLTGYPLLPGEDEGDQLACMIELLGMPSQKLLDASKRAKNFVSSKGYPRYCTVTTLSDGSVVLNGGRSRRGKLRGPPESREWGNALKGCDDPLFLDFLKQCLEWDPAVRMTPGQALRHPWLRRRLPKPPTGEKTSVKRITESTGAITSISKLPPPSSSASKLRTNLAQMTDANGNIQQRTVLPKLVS
The conditions noted are these: at 1 µM.

Test [3] addresses T2, Dual specificity tyrosine-phosphorylation-regulated kinase 2 (Homo sapiens). The conditions noted are these: at 10 µM.
For test [4], the target named is T3, Ephrin type-A receptor 1 (Homo sapiens) (UniProt P21709).
T3 sequence (whole entry): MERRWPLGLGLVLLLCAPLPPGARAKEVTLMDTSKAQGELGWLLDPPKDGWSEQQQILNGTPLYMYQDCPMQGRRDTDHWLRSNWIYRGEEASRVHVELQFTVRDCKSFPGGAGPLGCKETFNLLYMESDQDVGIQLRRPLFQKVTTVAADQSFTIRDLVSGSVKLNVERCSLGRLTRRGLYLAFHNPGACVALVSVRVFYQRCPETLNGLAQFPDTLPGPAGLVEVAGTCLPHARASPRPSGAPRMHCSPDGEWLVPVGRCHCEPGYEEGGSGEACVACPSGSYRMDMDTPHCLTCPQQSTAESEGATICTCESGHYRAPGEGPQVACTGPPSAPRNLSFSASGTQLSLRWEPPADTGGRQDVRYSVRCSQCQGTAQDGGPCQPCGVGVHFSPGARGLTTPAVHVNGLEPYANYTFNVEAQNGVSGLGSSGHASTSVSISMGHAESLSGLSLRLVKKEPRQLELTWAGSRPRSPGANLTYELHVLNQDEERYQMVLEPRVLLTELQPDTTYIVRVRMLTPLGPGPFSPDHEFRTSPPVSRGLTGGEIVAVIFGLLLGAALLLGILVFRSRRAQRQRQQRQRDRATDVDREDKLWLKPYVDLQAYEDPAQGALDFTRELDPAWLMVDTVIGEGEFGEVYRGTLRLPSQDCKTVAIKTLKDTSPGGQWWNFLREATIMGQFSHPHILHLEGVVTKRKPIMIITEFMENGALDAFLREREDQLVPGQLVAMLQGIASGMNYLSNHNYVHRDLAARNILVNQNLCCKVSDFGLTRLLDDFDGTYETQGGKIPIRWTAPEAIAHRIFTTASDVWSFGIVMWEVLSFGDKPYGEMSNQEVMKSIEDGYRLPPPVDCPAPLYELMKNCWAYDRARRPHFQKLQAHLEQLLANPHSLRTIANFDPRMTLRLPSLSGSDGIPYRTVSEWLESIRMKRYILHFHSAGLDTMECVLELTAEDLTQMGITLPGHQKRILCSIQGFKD
The conditions noted are these: at 1 µM.

Test [5] deals with T3, Ephrin type-A receptor 1 (Homo sapiens). The note with it: at 10 µM.
For test [6], the target named is Ephrin type-A receptor 2 (Homo sapiens) (UniProt P29317). The conditions noted are these: at 1 µM.
For test [7] the target is unchanged. The note with it: at 10 µM.
For test [8], the target named is T4, Ephrin type-A receptor 3 (Homo sapiens) (UniProt P29320).
T4 sequence (whole entry): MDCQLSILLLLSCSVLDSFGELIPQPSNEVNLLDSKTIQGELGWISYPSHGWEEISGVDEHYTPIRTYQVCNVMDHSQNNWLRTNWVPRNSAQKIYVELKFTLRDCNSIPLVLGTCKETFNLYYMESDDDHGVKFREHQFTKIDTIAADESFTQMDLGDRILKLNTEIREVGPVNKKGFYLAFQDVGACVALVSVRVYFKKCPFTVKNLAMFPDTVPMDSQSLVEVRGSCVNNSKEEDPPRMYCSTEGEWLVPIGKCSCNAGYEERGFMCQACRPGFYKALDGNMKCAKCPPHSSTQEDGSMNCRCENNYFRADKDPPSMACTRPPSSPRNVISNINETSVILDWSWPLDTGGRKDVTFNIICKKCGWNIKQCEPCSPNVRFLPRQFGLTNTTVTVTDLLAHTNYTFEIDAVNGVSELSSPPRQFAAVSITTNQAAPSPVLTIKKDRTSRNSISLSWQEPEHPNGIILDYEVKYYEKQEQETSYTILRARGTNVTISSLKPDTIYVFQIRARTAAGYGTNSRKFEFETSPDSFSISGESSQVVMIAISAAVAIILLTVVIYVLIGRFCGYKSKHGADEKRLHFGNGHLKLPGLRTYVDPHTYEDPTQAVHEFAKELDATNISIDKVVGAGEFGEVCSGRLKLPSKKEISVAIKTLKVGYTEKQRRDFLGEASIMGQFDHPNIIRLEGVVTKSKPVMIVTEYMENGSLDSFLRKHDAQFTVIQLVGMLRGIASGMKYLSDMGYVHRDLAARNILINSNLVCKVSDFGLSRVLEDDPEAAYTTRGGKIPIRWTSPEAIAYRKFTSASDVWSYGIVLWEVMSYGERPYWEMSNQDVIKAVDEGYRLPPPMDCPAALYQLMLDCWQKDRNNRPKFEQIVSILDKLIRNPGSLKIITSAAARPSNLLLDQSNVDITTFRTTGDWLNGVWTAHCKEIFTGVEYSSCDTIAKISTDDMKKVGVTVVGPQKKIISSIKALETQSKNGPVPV
The conditions noted are these: at 1 µM.

Test [9] addresses T4, Ephrin type-A receptor 3 (Homo sapiens). The note with it: at 10 µM.
Test [10] concerns the target Ephrin type-A receptor 4 (Homo sapiens) (UniProt P54764). The note with it: at 1 µM.
Test [11] shares this target. The conditions noted are these: at 10 µM.
The target of test [12] is Ephrin type-A receptor 5 (Homo sapiens) (UniProt P54756). The conditions noted are these: at 1 µM.
Test [13] has the same target. The conditions noted are these: at 10 µM.
For test [14], the target named is Ephrin type-A receptor 7 (Homo sapiens) (UniProt Q15375). The note with it: at 1 µM.
Test [15] has the same target. The conditions noted are these: at 10 µM.
In test [16] the target is T5, Ephrin type-A receptor 8 (Homo sapiens) (UniProt P29322).
T5 sequence (whole entry): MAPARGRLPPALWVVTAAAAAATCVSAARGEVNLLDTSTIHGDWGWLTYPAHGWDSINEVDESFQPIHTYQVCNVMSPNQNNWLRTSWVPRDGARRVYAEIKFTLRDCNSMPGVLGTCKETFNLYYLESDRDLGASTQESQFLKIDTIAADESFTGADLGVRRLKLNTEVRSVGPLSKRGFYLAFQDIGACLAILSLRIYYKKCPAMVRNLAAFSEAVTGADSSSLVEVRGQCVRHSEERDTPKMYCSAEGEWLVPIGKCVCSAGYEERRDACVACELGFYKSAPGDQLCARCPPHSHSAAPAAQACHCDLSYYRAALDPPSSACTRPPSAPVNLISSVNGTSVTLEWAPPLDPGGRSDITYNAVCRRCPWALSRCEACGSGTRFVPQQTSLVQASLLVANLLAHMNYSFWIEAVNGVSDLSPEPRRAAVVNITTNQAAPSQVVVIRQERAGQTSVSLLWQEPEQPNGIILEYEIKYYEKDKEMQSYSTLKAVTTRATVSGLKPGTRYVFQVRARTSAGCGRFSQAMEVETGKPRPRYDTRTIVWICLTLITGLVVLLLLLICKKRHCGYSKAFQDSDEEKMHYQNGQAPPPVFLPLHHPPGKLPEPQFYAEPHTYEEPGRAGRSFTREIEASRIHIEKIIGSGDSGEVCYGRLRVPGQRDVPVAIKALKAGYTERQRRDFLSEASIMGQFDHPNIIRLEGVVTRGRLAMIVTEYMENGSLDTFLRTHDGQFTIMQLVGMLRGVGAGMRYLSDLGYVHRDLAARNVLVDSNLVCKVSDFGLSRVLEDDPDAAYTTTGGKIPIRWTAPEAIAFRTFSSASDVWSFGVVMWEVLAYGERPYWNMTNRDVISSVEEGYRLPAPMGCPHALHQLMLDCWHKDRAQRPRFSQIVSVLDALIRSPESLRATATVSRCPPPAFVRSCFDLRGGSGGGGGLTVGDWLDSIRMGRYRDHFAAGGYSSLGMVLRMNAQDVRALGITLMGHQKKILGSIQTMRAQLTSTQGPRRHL
The conditions noted are these: at 1 µM.

Test [17] concerns the target T5, Ephrin type-A receptor 8 (Homo sapiens). The conditions noted are these: at 10 µM.
Test [18] concerns the target T6, Ephrin type-B receptor 1 (Homo sapiens) (UniProt P54762).
T6 sequence (whole entry): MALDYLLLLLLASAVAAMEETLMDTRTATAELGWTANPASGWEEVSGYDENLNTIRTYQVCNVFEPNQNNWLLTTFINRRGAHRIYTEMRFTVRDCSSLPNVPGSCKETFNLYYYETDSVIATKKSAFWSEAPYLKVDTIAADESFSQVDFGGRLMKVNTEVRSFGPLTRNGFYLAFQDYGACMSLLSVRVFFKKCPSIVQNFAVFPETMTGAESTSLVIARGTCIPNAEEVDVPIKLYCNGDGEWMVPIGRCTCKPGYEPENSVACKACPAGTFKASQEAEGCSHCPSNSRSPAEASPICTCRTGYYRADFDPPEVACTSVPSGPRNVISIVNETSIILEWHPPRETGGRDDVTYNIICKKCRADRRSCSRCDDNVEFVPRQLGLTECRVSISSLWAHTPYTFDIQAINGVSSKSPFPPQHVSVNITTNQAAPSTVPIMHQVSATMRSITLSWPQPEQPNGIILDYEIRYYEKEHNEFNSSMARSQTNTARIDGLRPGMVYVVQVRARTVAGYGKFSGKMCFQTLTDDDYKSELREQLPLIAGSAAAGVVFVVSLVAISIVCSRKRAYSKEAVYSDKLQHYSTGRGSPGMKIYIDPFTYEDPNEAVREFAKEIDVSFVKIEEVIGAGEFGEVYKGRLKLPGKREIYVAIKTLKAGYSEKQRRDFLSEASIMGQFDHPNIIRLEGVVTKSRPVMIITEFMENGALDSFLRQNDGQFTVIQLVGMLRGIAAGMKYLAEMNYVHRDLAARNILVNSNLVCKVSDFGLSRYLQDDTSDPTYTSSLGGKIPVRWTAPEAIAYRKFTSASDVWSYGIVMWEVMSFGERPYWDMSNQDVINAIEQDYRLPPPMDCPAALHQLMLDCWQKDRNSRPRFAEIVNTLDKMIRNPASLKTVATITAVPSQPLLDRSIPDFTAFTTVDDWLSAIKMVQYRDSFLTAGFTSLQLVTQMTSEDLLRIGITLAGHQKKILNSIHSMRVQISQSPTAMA
The note with it: at 1 µM.

Chain of Ephrin type-A receptor 5 (Homo sapiens) (P54756 whole entry): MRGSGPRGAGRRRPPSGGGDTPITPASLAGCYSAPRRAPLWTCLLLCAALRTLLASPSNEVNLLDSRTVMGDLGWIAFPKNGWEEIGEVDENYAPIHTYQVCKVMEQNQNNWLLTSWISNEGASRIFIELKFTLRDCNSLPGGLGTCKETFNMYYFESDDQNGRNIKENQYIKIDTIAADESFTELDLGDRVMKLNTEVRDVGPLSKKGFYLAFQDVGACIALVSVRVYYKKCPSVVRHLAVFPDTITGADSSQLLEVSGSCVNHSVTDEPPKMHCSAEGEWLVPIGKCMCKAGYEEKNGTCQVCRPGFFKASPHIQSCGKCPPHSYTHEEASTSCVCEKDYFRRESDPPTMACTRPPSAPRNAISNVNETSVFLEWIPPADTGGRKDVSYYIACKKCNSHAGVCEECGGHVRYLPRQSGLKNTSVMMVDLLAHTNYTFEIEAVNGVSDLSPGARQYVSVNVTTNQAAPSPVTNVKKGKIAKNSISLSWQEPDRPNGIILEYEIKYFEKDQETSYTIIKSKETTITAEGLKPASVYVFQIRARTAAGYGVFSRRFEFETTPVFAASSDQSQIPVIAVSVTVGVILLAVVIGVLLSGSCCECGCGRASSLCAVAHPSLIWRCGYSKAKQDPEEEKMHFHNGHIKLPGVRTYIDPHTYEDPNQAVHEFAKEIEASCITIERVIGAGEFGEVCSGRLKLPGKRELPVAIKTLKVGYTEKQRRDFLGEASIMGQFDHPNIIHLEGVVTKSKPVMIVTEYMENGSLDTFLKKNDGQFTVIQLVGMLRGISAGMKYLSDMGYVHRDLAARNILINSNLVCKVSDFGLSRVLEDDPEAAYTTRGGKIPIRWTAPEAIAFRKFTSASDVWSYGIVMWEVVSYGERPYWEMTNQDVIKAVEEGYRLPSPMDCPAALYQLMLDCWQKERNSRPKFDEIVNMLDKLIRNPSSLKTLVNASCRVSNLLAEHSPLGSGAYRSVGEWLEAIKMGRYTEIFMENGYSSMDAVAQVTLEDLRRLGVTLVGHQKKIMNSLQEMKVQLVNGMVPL
Chain of Ephrin type-A receptor 7 (Homo sapiens) (Q15375 28-998 limits assumed): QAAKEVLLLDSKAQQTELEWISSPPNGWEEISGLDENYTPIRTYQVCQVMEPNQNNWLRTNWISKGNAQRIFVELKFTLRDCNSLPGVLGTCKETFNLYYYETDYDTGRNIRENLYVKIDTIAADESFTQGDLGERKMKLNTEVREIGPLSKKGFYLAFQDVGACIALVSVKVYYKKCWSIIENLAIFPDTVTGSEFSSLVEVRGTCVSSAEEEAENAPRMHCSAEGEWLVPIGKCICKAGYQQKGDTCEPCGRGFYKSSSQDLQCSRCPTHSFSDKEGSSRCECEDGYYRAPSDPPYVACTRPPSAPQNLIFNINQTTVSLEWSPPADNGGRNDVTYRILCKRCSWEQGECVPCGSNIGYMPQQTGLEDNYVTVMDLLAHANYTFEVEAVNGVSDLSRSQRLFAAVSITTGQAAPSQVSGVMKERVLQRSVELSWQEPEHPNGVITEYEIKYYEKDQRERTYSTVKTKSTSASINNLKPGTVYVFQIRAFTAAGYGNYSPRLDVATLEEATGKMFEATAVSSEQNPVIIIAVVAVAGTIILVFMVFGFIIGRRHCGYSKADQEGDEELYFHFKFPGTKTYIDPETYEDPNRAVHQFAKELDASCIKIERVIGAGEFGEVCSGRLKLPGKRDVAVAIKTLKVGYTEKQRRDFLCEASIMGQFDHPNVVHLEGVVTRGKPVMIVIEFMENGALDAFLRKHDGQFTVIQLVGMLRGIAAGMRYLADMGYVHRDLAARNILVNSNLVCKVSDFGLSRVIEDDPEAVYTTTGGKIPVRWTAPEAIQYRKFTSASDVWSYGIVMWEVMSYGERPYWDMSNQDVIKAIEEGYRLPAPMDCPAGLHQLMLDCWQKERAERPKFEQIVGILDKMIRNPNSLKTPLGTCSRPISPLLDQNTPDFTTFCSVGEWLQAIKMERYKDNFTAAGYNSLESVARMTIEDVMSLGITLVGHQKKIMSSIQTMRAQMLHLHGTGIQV
Chain of Ephrin type-A receptor 2 (Homo sapiens) (P29317 whole entry): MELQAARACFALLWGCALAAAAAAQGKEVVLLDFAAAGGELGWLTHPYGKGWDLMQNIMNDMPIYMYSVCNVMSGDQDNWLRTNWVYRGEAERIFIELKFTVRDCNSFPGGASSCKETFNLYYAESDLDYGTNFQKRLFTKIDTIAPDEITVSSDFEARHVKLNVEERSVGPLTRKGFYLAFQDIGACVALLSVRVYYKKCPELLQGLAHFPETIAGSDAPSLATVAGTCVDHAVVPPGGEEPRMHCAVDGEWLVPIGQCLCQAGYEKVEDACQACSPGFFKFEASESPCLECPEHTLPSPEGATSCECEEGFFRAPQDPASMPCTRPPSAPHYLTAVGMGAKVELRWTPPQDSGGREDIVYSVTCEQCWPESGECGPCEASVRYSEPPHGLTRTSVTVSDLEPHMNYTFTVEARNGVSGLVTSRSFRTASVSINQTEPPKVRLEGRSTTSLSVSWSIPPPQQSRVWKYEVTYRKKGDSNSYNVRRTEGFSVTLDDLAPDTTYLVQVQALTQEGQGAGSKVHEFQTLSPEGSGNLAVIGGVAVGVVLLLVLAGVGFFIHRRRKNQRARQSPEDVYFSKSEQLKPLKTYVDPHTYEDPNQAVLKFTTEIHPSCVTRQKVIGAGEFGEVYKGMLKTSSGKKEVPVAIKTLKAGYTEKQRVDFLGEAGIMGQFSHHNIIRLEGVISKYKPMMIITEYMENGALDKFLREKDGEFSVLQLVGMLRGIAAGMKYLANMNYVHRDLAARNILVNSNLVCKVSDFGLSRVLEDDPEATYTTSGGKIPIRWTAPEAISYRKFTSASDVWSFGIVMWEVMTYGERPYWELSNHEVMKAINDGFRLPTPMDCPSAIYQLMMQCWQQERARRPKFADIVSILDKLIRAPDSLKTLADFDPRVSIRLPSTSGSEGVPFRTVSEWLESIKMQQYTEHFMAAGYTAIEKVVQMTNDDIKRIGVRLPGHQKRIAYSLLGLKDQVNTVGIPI
Chain of Ephrin type-A receptor 4 (Homo sapiens) (P54764 whole entry): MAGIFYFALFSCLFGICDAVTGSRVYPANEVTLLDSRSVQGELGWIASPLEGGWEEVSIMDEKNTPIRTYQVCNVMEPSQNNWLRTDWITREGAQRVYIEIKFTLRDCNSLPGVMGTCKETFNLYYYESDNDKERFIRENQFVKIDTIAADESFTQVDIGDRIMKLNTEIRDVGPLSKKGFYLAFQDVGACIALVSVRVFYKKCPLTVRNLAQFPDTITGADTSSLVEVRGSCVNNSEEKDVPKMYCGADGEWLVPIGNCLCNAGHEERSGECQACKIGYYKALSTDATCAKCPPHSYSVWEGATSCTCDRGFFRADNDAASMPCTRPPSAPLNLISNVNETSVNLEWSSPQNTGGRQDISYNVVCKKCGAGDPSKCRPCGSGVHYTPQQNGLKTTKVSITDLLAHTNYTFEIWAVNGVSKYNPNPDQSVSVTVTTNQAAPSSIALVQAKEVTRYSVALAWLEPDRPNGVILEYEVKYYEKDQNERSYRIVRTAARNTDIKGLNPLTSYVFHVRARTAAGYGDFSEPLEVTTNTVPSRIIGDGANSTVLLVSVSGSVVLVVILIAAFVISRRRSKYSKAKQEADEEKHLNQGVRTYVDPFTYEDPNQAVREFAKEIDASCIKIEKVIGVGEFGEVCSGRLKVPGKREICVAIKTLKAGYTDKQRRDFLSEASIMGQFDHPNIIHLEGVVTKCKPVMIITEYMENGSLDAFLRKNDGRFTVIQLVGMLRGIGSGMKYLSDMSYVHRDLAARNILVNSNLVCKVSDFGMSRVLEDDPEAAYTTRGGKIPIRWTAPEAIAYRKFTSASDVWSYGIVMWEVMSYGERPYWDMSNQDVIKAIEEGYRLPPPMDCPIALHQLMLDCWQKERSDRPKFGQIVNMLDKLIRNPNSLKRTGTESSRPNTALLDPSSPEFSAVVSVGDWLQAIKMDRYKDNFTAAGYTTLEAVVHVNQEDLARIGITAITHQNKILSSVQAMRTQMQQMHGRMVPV

Broadly, the residual activity is the signal under treatment as a percentage of the control signal. As to `CC(=O)O/N=C1\C(=C2\C(=O)Nc3cc(Br)ccc32)Nc2ccccc21`, the residual activity in test [1] was 31%; in test [2], 96%; in test [3], 92%; in [4] it was 84%; in [5], 71%; in test [6], 92%. In addition, the residual activity in [7] worked out at 59%; in [8], 74%; in test [9], 38%; in [10] it was 112%; in test [11], 84%; in [12], 99%. In addition, the residual activity in [13] worked out at 47%; in test [14] it was 100%; in test [15], 79%; in test [16] it was 84%; in test [17], 77%; in test [18], 86%.

Take `O=C1NC(=O)c2cc(Nc3ccc(F)cc3)c(Nc3ccc(F)cc3)cc21`: the residual activity in test [1] came to 64%; in [2] it was 105%; in test [3] it was 101%; in [4] it was 69%; in [5] it was 52%; in test [6] it was 100%. In addition, the residual activity in test [7] is 80%; in test [8], 104%; in test [9] it was 76%; in test [10], 100%; in test [11] it was 83%; in test [12], 93%. Besides, the residual activity in [13] was 71%; in test [14] it was 74%; in test [15], 21%; in [16], 87%; in test [17], 56%; in test [18], 82%.
